Laboratory results: ChEMBL document CHEMBL3988442, “University of Dundee, Small-Polar-MMV Screening Library” (2021)
For some assays here: Results with a measured potency or affinity are listed apart.

Experiments:
Design in all cases: scale not given: direction of the effect not stated beside the values
[1] = molecular target: Protein translocase subunit SecA (Escherichia coli (strain K12)) (UniProt P10408); test: Assay to Identify E. coli SecA ATPase Inhibitors; type: functional; conditions: 30 µM
Chain of Protein translocase subunit SecA (Escherichia coli (strain K12)) (P10408 whole entry): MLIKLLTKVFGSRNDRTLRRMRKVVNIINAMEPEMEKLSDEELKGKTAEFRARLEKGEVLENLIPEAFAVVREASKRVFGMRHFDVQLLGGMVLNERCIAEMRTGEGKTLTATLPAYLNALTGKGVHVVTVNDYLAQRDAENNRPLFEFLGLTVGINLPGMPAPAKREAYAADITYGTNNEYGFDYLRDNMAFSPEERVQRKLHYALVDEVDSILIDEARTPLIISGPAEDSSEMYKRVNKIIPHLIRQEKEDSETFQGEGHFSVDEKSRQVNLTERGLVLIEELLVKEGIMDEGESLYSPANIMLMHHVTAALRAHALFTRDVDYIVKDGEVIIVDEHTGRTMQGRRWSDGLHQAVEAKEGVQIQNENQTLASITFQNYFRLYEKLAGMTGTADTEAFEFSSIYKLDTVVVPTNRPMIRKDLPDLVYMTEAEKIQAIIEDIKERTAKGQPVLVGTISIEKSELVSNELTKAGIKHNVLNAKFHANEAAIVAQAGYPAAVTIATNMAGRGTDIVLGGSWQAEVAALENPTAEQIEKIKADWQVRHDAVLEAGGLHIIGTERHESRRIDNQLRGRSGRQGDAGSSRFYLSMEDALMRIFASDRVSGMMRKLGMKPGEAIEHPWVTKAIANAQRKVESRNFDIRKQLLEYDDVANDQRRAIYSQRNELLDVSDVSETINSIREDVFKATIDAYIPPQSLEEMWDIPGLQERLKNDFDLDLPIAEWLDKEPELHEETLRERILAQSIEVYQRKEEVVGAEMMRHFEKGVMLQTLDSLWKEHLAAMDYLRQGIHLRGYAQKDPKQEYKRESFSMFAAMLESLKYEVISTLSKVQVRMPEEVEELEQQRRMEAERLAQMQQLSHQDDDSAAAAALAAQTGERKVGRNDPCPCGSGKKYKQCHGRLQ

[2] = molecular target: T1, Ubiquitin-activating enzyme e1, putative (Leishmania donovani (strain BPK282A1)) (UniProt E9BSI1); test: Leishmania donovani Ubiquitin Activating Enzyme (LdE1); type: functional; conditions: 30 µM
T1 sequence (whole entry): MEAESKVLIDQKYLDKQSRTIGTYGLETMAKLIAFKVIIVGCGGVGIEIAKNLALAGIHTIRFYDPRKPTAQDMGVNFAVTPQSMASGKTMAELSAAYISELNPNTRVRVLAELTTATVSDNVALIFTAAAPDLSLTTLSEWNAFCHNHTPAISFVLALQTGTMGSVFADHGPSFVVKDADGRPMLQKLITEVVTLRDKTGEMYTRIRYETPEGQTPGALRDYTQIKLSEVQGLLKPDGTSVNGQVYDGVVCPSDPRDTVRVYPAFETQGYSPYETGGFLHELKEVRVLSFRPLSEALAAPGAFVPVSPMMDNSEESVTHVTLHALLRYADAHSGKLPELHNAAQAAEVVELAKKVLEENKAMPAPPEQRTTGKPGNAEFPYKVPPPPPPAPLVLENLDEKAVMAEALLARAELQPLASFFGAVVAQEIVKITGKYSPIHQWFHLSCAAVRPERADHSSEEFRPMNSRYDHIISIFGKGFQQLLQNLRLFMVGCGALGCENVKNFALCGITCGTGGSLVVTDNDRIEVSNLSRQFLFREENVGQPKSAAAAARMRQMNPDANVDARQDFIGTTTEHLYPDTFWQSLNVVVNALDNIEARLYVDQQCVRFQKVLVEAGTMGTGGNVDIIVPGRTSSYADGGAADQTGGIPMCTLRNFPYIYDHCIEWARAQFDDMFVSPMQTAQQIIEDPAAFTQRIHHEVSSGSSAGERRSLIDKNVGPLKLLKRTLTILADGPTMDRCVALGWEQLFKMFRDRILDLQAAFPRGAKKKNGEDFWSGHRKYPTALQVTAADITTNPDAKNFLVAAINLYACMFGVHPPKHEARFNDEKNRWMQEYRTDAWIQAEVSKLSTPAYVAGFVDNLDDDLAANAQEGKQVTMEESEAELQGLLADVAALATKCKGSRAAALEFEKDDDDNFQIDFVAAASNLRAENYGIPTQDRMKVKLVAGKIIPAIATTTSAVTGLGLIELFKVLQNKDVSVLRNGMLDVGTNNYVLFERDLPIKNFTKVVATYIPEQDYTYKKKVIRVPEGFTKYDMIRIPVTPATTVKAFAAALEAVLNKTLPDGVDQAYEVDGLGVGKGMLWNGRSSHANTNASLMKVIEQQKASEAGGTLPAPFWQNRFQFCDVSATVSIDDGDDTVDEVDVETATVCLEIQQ

[3] = molecular target: AMP-activated protein kinase, AMPK (Homo sapiens) (UniProt P54646+O43741+P54619+Q9UGJ0+Q9Y478+Q13131+Q9UGI9); test: AMP-dependent Kinase enzyme assay. An in vitro enzyme assay that detects ADP turnover that is directly proportional to AMPK activity. This uses naive AMPK that is activated during the assay with MK-8722; type: functional; conditions: 30 µM
[4] = molecular target: Sialic acid-binding Ig-like lectin 9 (Homo sapiens) (UniProt Q9Y336); test: Hs-Siglec9 ALPHAscreen SOP 20170721; conditions: 10 µM
Chain of Sialic acid-binding Ig-like lectin 9 (Homo sapiens) (Q9Y336 whole entry): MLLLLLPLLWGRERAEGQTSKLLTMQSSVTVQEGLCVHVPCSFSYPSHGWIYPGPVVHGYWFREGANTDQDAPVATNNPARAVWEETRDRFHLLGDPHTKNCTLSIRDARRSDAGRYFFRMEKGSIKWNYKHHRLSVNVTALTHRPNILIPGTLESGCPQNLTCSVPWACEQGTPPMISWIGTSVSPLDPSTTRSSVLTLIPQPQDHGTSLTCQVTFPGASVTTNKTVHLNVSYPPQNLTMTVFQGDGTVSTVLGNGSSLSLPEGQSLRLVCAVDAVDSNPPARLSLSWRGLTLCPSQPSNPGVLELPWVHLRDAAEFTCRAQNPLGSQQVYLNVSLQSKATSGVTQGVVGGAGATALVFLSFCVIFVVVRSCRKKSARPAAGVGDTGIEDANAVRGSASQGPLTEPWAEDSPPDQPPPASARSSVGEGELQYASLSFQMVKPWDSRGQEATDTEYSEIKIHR

Trypanosoma cruzi = test: Trypanosoma cruzi phosphomannomutase and mannose-1-phosphate guanylyltransferase assay; type: functional; conditions: 10 µM
[5] = molecular target: T2, Arginase-2, mitochondrial (Homo sapiens) (UniProt P78540); test: in vitro enzyme assay to detect the production of urea directly proportional to the activity of Arginase II; type: functional; conditions: 33.3 µM; note: in the data most compounds retested in dose-response had high values
T2 sequence (whole entry): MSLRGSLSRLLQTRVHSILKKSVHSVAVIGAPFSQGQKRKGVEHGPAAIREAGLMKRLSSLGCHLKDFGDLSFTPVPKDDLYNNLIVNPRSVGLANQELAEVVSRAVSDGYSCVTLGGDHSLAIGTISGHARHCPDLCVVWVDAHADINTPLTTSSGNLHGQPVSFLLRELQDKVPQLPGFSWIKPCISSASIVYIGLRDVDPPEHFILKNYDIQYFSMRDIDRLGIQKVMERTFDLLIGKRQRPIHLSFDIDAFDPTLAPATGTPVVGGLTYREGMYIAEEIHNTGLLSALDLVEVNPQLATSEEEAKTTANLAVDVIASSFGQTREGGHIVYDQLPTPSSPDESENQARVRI

[6] = molecular target: T3, Proteasome subunit beta (Trypanosoma cruzi) (UniProt O96673); test: Trypanosoma cruzi proteasome chymotrypsin-like activity (TcProtChymo) assay.; note: in the data most compounds retested in dose-response had high values; type: functional; conditions: 9.37 µM
T3 sequence (whole entry): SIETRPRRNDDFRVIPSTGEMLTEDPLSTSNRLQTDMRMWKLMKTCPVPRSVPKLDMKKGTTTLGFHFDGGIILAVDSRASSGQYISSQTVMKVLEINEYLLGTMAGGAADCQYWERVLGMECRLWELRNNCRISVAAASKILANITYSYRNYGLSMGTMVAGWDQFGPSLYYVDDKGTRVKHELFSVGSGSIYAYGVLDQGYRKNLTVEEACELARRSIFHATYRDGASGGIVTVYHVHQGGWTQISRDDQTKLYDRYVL

Homo sapiens = species on record: Homo sapiens; test: To identify inhibition of the IFN signalling (Jak-Stat) pathway via expression of an eGFP reporter gene under the control of an IFN-stimulated response element (ISRE) containing MxA promoter.; type: functional; conditions: 30 µM
[7] = molecular target: T4, Tyrosyl-tRNA synthetase, putative (Trypanosoma cruzi (strain CL Brener)) (UniProt Q4DSP6); test: Trypanosoma cruzi tyrosyl tRNA synthetase (TcYRS) _High Tyrosine SOP; type: functional; conditions: 30 µM; note: in the data most compounds retested in dose-response had high values
T4 sequence (whole entry): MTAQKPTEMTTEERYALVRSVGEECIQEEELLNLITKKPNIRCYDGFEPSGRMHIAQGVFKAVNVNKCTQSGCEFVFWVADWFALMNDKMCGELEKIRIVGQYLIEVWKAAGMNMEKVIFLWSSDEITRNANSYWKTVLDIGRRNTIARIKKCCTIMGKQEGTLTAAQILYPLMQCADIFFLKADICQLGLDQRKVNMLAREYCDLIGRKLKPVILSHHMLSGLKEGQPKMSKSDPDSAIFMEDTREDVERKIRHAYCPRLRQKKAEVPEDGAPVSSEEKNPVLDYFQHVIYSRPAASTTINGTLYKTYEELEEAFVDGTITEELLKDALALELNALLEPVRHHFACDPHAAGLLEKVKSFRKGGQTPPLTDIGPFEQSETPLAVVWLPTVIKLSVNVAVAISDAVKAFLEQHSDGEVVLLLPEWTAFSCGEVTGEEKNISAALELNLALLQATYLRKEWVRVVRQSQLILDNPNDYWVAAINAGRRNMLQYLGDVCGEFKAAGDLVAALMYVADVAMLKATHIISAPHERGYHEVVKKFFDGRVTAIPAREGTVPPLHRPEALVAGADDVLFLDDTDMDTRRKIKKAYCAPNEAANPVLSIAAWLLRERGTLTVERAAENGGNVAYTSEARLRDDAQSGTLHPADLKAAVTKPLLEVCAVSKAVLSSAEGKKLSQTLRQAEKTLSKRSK

[8] = molecular target: T4, Tyrosyl-tRNA synthetase, putative (Trypanosoma cruzi (strain CL Brener)); test: Trypanosoma cruzi tyrosyl tRNA synthetase (TcYRS) SOP; type: functional; conditions: 30 µM
[9] = molecular target: Chromo domain-containing protein 1 (Saccharomyces cerevisiae (strain ATCC 204508 / S288c) (Baker's yeast)) (UniProt P32657); test: ScCHD-1 Enzyme Inhibition Assay; type: functional; conditions: 30 µM; note: in the data most compounds retested in dose-response had high values
Chain of Chromo domain-containing protein 1 (Saccharomyces cerevisiae (strain ATCC 204508 / S288c) (Baker's yeast)) (P32657 whole entry, the tested form may be a part): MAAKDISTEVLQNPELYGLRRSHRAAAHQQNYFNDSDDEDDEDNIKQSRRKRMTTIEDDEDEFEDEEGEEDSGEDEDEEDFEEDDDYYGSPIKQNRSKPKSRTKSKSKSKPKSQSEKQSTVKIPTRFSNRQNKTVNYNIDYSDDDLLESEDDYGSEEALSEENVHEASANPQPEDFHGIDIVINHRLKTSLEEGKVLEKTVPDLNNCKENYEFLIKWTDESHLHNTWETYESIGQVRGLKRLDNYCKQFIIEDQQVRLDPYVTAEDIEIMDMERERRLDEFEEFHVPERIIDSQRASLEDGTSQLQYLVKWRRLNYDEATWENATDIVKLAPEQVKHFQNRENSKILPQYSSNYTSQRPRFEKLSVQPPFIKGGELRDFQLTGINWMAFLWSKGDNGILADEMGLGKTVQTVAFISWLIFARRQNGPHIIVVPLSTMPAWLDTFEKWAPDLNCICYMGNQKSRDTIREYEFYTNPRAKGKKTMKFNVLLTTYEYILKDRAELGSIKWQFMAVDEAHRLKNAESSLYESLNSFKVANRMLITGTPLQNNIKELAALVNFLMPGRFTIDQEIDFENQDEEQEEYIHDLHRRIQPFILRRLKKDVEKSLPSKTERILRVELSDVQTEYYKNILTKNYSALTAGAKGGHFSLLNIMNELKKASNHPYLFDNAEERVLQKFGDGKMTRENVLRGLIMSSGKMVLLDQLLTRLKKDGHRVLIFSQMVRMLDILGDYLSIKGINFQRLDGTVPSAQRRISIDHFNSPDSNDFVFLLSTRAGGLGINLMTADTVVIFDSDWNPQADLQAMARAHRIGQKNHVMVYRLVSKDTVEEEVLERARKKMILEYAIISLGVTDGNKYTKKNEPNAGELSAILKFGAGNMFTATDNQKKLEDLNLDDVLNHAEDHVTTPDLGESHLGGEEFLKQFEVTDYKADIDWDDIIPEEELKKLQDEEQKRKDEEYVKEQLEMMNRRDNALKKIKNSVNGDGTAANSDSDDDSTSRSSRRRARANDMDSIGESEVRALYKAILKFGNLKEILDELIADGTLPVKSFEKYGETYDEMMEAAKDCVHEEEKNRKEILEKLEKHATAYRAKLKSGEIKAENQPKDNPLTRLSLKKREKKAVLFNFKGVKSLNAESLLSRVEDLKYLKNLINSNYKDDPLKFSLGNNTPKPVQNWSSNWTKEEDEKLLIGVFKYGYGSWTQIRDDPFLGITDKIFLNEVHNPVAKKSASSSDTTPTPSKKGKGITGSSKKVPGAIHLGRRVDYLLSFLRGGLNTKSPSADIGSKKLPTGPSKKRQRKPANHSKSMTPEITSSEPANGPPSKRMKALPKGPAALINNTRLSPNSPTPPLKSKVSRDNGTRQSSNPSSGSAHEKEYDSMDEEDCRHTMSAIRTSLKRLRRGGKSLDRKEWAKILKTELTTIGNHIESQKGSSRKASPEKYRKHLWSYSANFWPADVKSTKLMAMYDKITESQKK

SMILES | Percent Effect [1] [%] | Percent Effect [2] [%] | Percent Effect [3] [%] | Percent Effect [4] [%] | Percent Effect (Trypanosoma cruzi) [%] | Percent Effect [5] [%] | Percent Effect [6] [%] | Percent Effect (Homo sapiens) [%] | Percent Effect [7] [%] | Percent Effect [8] [%] | Percent Effect [9] [%]
CS(=O)(=O)N[C@@H]1CCO[C@]2(CCN(C(=O)C3=CCCC3)C2)C1 | -2.88 | 13.5 | 3.79 | -4.46 | -2.25 | 14.3 | 23.2 | -15.3 | 5.41 | 12.8 | -3.57
COc1ccccc1CC(=O)NS(C)(=O)=O | -4.83 | 5.2 | 1.28 | 1.8 | -1.87 | -1.42 | 7.6 | 20.4 | 4.85 | 14.6 | -6.74
COc1cc(CCC(=O)NCC2CCCN2C)ccc1OCC(F)(F)F (configuration not stated) | -2.12 | 7.89 | -14 | 4.13 | -0.0934 | -2.88 | 11.4 | 14.2 | 5.42 | 16.1 | -7.41
Cc1cnn(CC2CN(CCN3CCCC3=O)CCO2)c1 (configuration not stated) | -6.18 | 5.41 | -4.61 | 8.1 | 8.7 | 0.744 | 7.3 | -3.36 | -3.23 | 11.1 | -4.96
COc1cc(CN(C(=O)Nc2cccnc2OC)C2CC2)ccc1O | -3.67 | 2.6 | 7.29 | 11.9 | -2.25 | -0.712 | 5.91 | 23.5 | 3.88 | 12.2 | -4.72
CN(Cc1ccc(F)cc1)C(=O)Cn1nc(-c2ccc(F)cc2)oc1=O | -0.937 | 2.63 | 0.873 | -13.2 | -7.3 | 11.8 | 15.4 | 14.9 | -7.45 | -2.6 | -7.96
CC(=O)c1cccc(NC(=O)Cn2cc(I)cn2)c1 | -6.3 | -2.63 | 12 | 2.47 | -2.43 | 11.8 | 9.3 | -2.61 | -2.13 | 2.6 | 63
COc1cc(C(=O)N(Cc2ccc(F)cc2)C2CC2)cc2c1OCCO2 | 0.816 | 7.89 | 1.68 | -4.56 | 2.43 | 3.55 | 21.2 | 36.9 | 3.19 | 13 | -3.44
CCc1c(C)sc(NC(=O)CN2CCN(CC)CC2)c1C(=O)OC | -1.97 | -12.5 | -2.07 | 3.39 | 2.62 | 0 | -2.46 | -12.9 | 0 | -2.56 | 2.67
NC(=O)C1CCN(Cn2nc(-c3ccc(F)cc3)oc2=O)CC1 | -3.92 | 2.6 | 9.43 | 0.452 | -22.7 | 4.14 | 22 | 24.3 | -1.07 | 1.24 | -2.23
COc1cccc(COCC(=O)N2CCCC(c3cc(C)[nH]n3)C2)c1 (configuration not stated) | -3.58 | 13.5 | -9.62 | 3.3 | -2.92 | -0.401 | 2.7 | 10.1 | 11.3 | 16.1 | -4.89
O=C(COCc1nc(-c2ccncc2)no1)N1CCCC1 | -2.71 | 10.4 | 5.42 | 6.86 | 4.42 | -110 | 7.32 | -13.8 | 5.38 | 13.6 | -4.16
NC(=O)C1CCN(C(=O)c2ccn(-c3ccc(F)cc3)n2)C1 (configuration not stated) | -2.82 | 5.41 | 0.129 | -2.22 | -6.96 | 4.25 | 5.39 | 6.15 | 4.95 | 11 | 1.99
CCCOc1ccc(CNC2CCCc3c2cnn3CC)cc1OC (configuration not stated) | -6.15 | 15.2 | -7.05 | 11 | 6.33 | -3.04 | 5.98 | 2.78 | 9.36 | 21.5 | -12.2
CCNS(=O)(=O)c1ccc(C)c(C(=O)N(C)Cc2ccco2)c1 | -2.78 | -4.17 | 4.21 | 0.221 | -1.65 | 0.442 | 13 | -0.366 | -27.4 | -2.56 | 2.86
NC(=O)c1cc(NC(=O)N2CCCCCC2)ccc1F | -2.22 | 16.2 | 5.3 | 2.48 | 2.15 | 30.4 | 11.1 | 44.5 | 6.93 | 13.4 | -2.07
O=C(O)c1ccn(-c2ccccc2NS(=O)(=O)c2ccccc2)n1 | -4.7 | 0 | 0.362 | 0.187 | -5.16 | 2.08 | 9.24 | 7.84 | 3.83 | 3.7 | -5.14
O=C(CCCOc1ccc(F)cc1)N1CCCC(n2cccn2)C1 (configuration not stated) | -2.63 | 13 | 4.56 | 2.38 | -3.82 | 2.74 | 6.71 | 15.8 | 2.86 | 11.8 | -14.5
COc1ccccc1CC(=O)N1CCCC(n2nc(C)cc2C)C1 (configuration not stated) | 4.86 | 0 | 2.98 | -5.42 | -1.23 | 5.32 | 1.06 | 2.12 | -0.493 | -3.8 | -0.887
Cc1ccccc1CS(=O)(=O)CC(=O)NCc1ccccc1F | -3.68 | 7.89 | 11.2 | 7.68 | 0.292 | 3.55 | 10.6 | 31 | 4.25 | 13 | -2.75
CCc1nc(NS(=O)(=O)c2ccc(F)cc2C)no1 | -4.36 | -2.67 | -5.09 | 21.3 | 8.67 | -0.521 | -0.872 | 15.9 | 0.546 | 6.17 | -1.94
COCCN1C(=O)C[C@H]2[C@H]1CCN2Cc1ccc(OC)cc1 | -2.83 | 5.33 | 11 | -2.04 | -9.45 | 7.69 | 13.5 | 17.5 | 3.19 | 6.41 | -5.69
